Experimental data: PubChem BioAssay (EPA / NIEHS)
Results filed as inconclusive are left out. Active and inactive are the calls of the source. How the source made its calls: active means hit-call score of the fitted dose curve at least 0.9, where 1 is the maximum; inconclusive means response in the unintended direction; inactive means score below 0.9.

biological target: Luciferin 4-monooxygenase (Photinus pyralis) (UniProt P08659); assay: CCTE_Simmons_QuantiLum_inhib_2: CCTE's Firefly Luciferase Inhibition Assay, Simmons Lab (AID 2283767);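 on AC50: potency for inhibitors that lower luciferase luminescence relative to DMSO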
Sequence (P08659 whole entry, looked up): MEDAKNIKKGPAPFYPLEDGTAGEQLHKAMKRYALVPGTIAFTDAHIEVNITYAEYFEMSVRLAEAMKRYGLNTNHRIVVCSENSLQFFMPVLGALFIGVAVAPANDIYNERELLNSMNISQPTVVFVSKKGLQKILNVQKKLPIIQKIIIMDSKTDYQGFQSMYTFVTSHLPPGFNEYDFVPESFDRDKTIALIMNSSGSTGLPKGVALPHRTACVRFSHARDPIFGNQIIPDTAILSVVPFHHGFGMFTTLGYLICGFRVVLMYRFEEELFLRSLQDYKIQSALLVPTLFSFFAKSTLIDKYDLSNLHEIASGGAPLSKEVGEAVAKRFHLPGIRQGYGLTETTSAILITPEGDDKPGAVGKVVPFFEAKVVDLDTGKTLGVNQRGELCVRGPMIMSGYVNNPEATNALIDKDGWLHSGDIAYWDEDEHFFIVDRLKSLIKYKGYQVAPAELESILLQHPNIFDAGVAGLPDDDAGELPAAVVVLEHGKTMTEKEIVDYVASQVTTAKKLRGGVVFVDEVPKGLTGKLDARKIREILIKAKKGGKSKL
Method: CCTE_Simmons_QuantiLum_inhib_2 is a biochemical, single-readout assay that uses purified luciferase enzyme in a cell-free assay.Measurements were taken 0.5 hour after chemical dosing in a 384-well plate.CCTE_Simmons_QuantiLum_inhib_2 is the assay component measured from the CCTE_Simmons_QuantiLum_inhib_2 assay. It is designed to make measurements of enzyme activity, a form of enzyme reporter, as detected with bioluminescence signals by Luciferase-coupled Quantilum levels technology. This is a secondary assay to CCTE_Simmons_AUR_TPO to evaluate nonspecific enzyme inhibition.Data from the assay component CCTE_Simmons_QuantiLum_inhib_2 was analyzed at the endpoint, CCTE_Simmons_QuantiLum_inhib_2, in the positive analysis fitting direction relative to DMSO as the negative control and baseline of activity. Using a type of enzyme reporter, measures of enzyme activity for loss-of-signal activity can be used to understand inhibition of firefly luciferase. This is an assay endpoint to indicate nonspecific protein inhibition for comparison to aeid 1508 for thyroperoxidase inhibition. To generalize the intended target to other relatable targets, this assay endpoint is annotated to the oxidoreductase intended target family, where the subfamily is monooxygenase.
Quanti-Lum recombinant luciferase (Promega; Madison, Wisconsin) was diluted to 76.9 ng/ml with 200mM potassium phosphate buffer supplemented with 1 mg/ml bovine serum albumin and 65ul (5ng recombinant luciferase) per well was dispensed into opaque, white 384-well plates (Greiner, BioExpress) using an automated liquid handler (BioTek MicroFlo) with a plastic 5 ul tubing cassette. Test compounds were administered using the HDRT as described earlier to achieve a 0.5% final DMSO concentration. Microplates were incubated at 37C in the dark for 30min to mimic the AUR-TPO assay conditions. Luciferase detection reagent (25 ul per well; 9.2 mM dithiothreitol, 75uM Coenzyme A, 147uM dATP, 150uM D-luciferin, 8.9 mM Tricine, 297uM (MgCO3)4.Mg(OH)2.5H20, 742uM MgSO4, 27.8uM EDTA, pH 7.8, final assay concentrations) was then added using a BMG Clariostar plate reader equipped with syringe injectors (BMG LabTech; GmbH). Plates were read using a kinetic luminescence protocol (top read) whereby each well was individually injected with luciferase detection reagent immediately prior to measurement. Three biological replicates of technical singles were run for every chemical concentration tested. A titrated range of LUCINH2 served as a positive control on each plate of the luciferase inhibition screening assay. Test chemicals were administered as a titrated series of 8 concentrations from 5 nM up to 87.5 uM [final] for 30 minutes prior to single endpoint detection. Dimethylsulfoxide [DMSO] was used as the vehicle control. Luciferase Inhibitor I [2-(5-(2-Methoxyphenyl)-1,2,4-oxadiazol-3-yl)pyridine] was used as the positive control and was administered as a titrated series of 8 concentrations from 1 nM up to 100 uM [final].

Question: With `CCCC1COC(Cn2cncn2)(c2ccc(Cl)cc2Cl)O1` (stereo not drawn) as the molecule, how does the AC50 read?
Answer: Its AC50 is 14.4 µM (active).

Question: `CCCN(CCC)c1c([N+](=O)[O-])cc(S(N)(=O)=O)cc1[N+](=O)[O-]` was tested. Which outcome did it give?
Answer: Its outcome is “inactive”.

Question: For `COP(=S)(OC)Oc1nc(Cl)c(Cl)cc1Cl`, which outcome is on record?
Answer: Its outcome is “inactive”.

Question: `COC(=O)C=C(C)OP(=O)(OC)OC` was tested. Which outcome did it give?
Answer: Its outcome is “inactive”.

Question: With `C=CCC1=C(C)C(OC(=O)C2C(C=C(C)C)C2(C)C)CC1=O` (stereo not drawn) as the molecule, how does the outcome read?
Answer: Its outcome is “inactive”.

Question: Which outcome does the source give for `CCOC(=O)CC(SP(=S)(OC)OC)C(=O)OCC` (stereo not drawn) here?
Answer: Its outcome is “inactive”.

Question: For `CCCCNC(=O)n1c(NC(=O)OC)nc2ccccc21`, which AC50 is on record?
Answer: Its AC50 is 21.5 µM (active).

Question: For `CCOP(=S)(OCC)SCn1c(=O)oc2cc(Cl)ccc21`, which outcome is on record?
Answer: Its outcome is “inactive”.

Question: `CON(C)C(=O)Nc1ccc(Cl)c(Cl)c1` was tested. Which outcome did it give?
Answer: Its outcome is “inactive”.

Question: With `CC1=C(C(=O)Nc2ccccc2)SCCO1` as the molecule, how does the outcome read?
Answer: Its outcome is “inactive”.

Question: Which outcome does the source give for `C=CCC1=C(C)[C@@H](OC(=O)[C@@H]2[C@@H](C=C(C)C)C2(C)C)CC1=O` here?
Answer: Its outcome is “inactive”.

Question: How did the outcome turn out when `O=C(O)c1nc(Cl)ccc1Cl` was run?
Answer: The outcome was “inactive”.

Question: With `CC1COC(Cn2cncn2)(c2ccc(Oc3ccc(Cl)cc3)cc2Cl)O1` (stereo not drawn) as the molecule, how does the outcome read?
Answer: The outcome was “inactive”.

Question: `COP(N)(=O)SC` (stereo not drawn) was tested. Which outcome did it give?
Answer: Its outcome is “inactive”.

Question: Which outcome does the source give for `Oc1ccccc1-c1ccccc1` here?
Answer: The outcome was “inactive”.

Question: For `CNC(=S)S`, which outcome is on record?
Answer: Its outcome is “inactive”.

Question: `CN(C)C(=S)SSC(=S)N(C)C` was tested. Which AC50 did it give?
Answer: The AC50 was 80.1 µM (active).

Question: With `O=C(Nc1ccccc1)Nc1ccnc(Cl)c1` as the molecule, how does the outcome read?
Answer: Its outcome is “inactive”.
